Several values for one entry are separate records, joined by “and”; a condition that tells them apart may be missing. Identical values can stand only once. Inconclusive results are not listed. A call without a number means that no potency is given here. Values without a mark were called inactive. Activity calls are given as the source filed them. Unless noted, calls come from the whole dose curve; as a rule, active = well fitted curve in the direction sought with a large enough effect; inconclusive = small, poorly fitted or top-dose-only effect, or another doubt; inactive = no such curve, though single readings can be large; an effect the other way counts as inactive or inconclusive.
Key:
[1] = molecular target: Cellular tumor antigen p53 (Homo sapiens) (UniProt P04637); experiment: Primary qHTS for small molecule compounds that upregulate eGFP-tagged delta133p53alpha (in N-terminal) cells. (AID 2060322); settings: NCI-H358 eGFP-delta133p53alpha fluorescence, 24 h; activation: active compounds read high;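 note: cells pre-induced with doxycycline then dosed without doxycycline; series mostly up to about 56 µM; nearly all actives have a fitted effect of over 75% in size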
Chain of Cellular tumor antigen p53 (Homo sapiens) (P04637 whole entry, looked up): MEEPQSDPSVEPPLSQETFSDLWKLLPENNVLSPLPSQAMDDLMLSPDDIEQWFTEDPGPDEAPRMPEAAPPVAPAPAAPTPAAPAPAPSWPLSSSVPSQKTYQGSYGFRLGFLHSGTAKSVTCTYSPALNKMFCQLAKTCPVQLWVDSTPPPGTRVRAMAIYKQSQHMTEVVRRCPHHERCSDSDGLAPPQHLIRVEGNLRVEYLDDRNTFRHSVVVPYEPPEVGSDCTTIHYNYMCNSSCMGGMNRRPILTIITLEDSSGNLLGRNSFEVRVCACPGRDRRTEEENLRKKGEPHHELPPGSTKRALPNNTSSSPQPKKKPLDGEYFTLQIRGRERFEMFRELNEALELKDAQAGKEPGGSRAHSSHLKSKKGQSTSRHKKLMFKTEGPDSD
Summary of the method: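 NCI-H358 cells pre-induced 24 h with 10 ng/ml doxycycline for eGFP-delta133p53alpha, plated dox-free and exposed 24 h at 37C to titrated compounds. Fixed, Hoechst-stained; gated GFP peak intensity by laser scanning cytometry, normalized to DMSO (0%) and 57.5 uM 5-azacytidine (100%).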

[2] = molecular target: Cellular tumor antigen p53 (Homo sapiens) (UniProt P04637); experiment: Primary qHTS for small molecule compounds that upregulate eGFP-tagged delta133p53alpha (in C-terminal) cells. (AID 2060324)
Summary of the method: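 Readout: filtered GFP peak intensity of gated cells (laser scanning cytometer), normalized plate-wise to intraplate controls, DMSO wells = 0% activity. Cells: NCI-H358 D133p53a-eGFP, dox 100 ng/ml 24 h beforehand, then compound 24 h, 37 °C.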

[3] = molecular target: Aldehyde dehydrogenase, mitochondrial (Homo sapiens) (UniProt P05091); experiment: qHTS for Inhibitors of the Aldehyde Dehydrogenase Family (ALDH2) Validation screens (AID 2061302; active = well fitted inhibition curve with a large enough effect; title and protocol of this record describe different tests)
[4] = molecular target: Retinaldehyde dehydrogenase 3 (Homo sapiens) (UniProt P47895); experiment: qHTS for Inhibitors of the Aldehyde Dehydrogenase Family (ALDH1A3) Validation screen (AID 2061312); note: nearly all actives have a fitted effect of over 45% in size
[5] = molecular target: Aldehyde dehydrogenase, mitochondrial (Homo sapiens) (UniProt P05091); experiment: qHTS for Inhibitors of the Aldehyde Dehydrogenase Family (ALDH2) Primary screen (AID 2061308); note: nearly all actives have a fitted effect of over 55% in size
[6] = molecular target: Retinaldehyde dehydrogenase 3 (Homo sapiens) (UniProt P47895); experiment: qHTS for Inhibitors of the Aldehyde Dehydrogenase Family (ALDH1A3) Primary screen (AID 2061315)
[7] = BET inhibitor-based combinations targeting novel dependencies in MECOM-rearranged (r) AML: SET-2 cell line (AID 2202231); settings: SET-2 AML cells viability, CellTiter-Glo luminescence, 48 h; viability: active compounds read low, series mostly up to about 46 µM; note: nearly all actives have a fitted effect of over 35% in size
Summary of the method: (§1)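 Cells were plated at 500 per well and exposed to an 11-point dose series of each drug for 48 hr. Viability was measured by CellTiter-Glo luminescence, normalized to DMSO and empty-well controls, and summarized as AUC and per-cell-line Z-AUC.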

[8] = BET inhibitor-based combinations targeting novel dependencies in MECOM-rearranged (r) AML: MV-4-11 cell line (AID 2202233); note: nearly all actives have a fitted effect of over 45% in size; note: potency is the fitted concentration of half-maximal effect
Summary of the method: (§2)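 Activity is given as area under the curve and as Z-AUC, mean-centred within each cell line. It comes from 11-point dose curves normalized to DMSO and empty wells. CellTiter-Glo luminescence was read after 48 hr drug exposure of 500 cells/well.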

[9] = BET inhibitor-based combinations targeting novel dependencies in MECOM-rearranged (r) AML: HNT-34 cell line (AID 2202234); note: nearly all actives have a fitted effect of over 35% in size
Summary of the method: as §2

[10] = BET inhibitor-based combinations targeting novel dependencies in MECOM-rearranged (r) AML: UCSD-AML1 cell line (AID 2202235); note: series mostly up to about 46 µM; nearly all actives have a fitted effect of over 40% in size
Summary of the method: as §2

[11] = BET inhibitor-based combinations targeting novel dependencies in MECOM-rearranged (r) AML: AML-194 cell line (AID 2202237; note: nearly all actives have a fitted effect of over 40% in size)
Summary of the method: as §1

[12] = BET inhibitor-based combinations targeting novel dependencies in MECOM-rearranged (r) AML: OCI-AML3 cell line (AID 2202232); settings: Potency: OCI-AML3 viability; note: series mostly up to about 46 µM; nearly all actives have a fitted effect of over 35% in size
Summary of the method: as §1

[13] = BET inhibitor-based combinations targeting novel dependencies in MECOM-rearranged (r) AML: AML-191 cell line (AID 2202236; note: nearly all actives have a fitted effect of over 35% in size)
Summary of the method: as §1

| SMILES | activation [1] | Potency [2] | Potency [3] | Potency [4] | Potency [5] | Potency [6] | viability [7] [%] | Potency [8] | Potency [9] | Potency [10] | Potency [11] | Potency [12] | Potency [13] |
| --- | --- | --- | --- | --- | --- | --- | --- | --- | --- | --- | --- | --- | --- |
| Cc1nc(N=Nc2ccc(S(=O)(=O)O)cc2S(=O)(=O)O)c(COP(=O)(O)O)c(C=O)c1O | -9.78% | inactive | inactive | inactive |  |  |  |  |  |  |  |  |  |
| Nc1nc(Cl)nc2c1ncn2[C@@H]1O[C@H](COP(=O)(O)OP(=O)(O)OP(=O)(O)O)[C@@H](O)[C@H]1O | -39.8% | inactive | inactive | inactive |  |  |  |  |  |  |  |  |  |
| CCO/C([O-])=N/c1c[n+](N2CCOCC2)no1 | 9.21% and 19.2% | inactive | inactive | inactive |  |  |  |  |  |  |  |  |  |
| Nc1ccc(N2C(=O)c3ccccc3C2=O)c(Cl)c1 | -1.82% | inactive | inactive | inactive |  |  |  |  |  |  |  |  |  |
| O=C(Nc1ccc2c(c1)CCN(Cc1ncn[nH]1)C2)c1ccccc1-c1ccc(C(F)(F)F)cc1 | -9.63% and 4.33% | inactive | inactive | inactive | inactive | inactive | 96.3 | 14.8 µM (active) | inactive | inactive | inactive |  |  |
| c1cnc2cc3c(cc2n1)C1CNCC3C1 | -5.72% and -13.8% | inactive | inactive | inactive | inactive | inactive | 106 | inactive | inactive | inactive | inactive | inactive | inactive |
| COc1ccccc1N1CCN(CCN(C(=O)C2CCCCC2)c2ccccn2)CC1 | -36.9% and -0.333% and -10.7% | inactive | inactive | inactive | inactive | inactive |  |  |  | inactive | inactive |  |  |
